The compounds below were run on EGFR. Details: concentration: 1 μM, replicates: in singlicate; n = 1.
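Also: KINOMEscan kinase panel screen.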

Structure (SMILES) | %Inh
Cc1cccc(-c2nc(Nc3cccc(C(N)=O)c3)c3ccccc3n2)n1 [GW876019] | 15%
CC(C)(C)c1ccc(C(=O)Nc2cn3cc(-c4cccnc4)ccc3n2)cc1 | 17%
Clc1cc(Cl)cc(Nc2ccnc(Nc3cc(Cl)cc(Cl)c3)n2)c1 [GSK175726] | 38%
COc1ccc(CNC(=O)NC2CCN(c3ccnc(Nc4cc(OC)c(OC)c(OC)c4)n3)C2)cc1 (stereo not shown) [GSK1379748] | 31%
Fc1cccc(COc2nnc(-c3ccc4c(c3)CCO4)o2)c1 | 6%
CN1C(=O)C(Nc2ccc(Cl)c(C(=O)O)c2)=C(c2ccc(Cl)cc2)C1=O [SB-404290] | 0%
Cn1cncc1-c1ccc2ncnc(Nc3ccc(OCc4ccccc4)cc3)c2c1 [GW320571] | 99.3%
Nc1ncnc2[nH]c(-c3ccccc3)nc12 [AH5015] | 25%
Cc1nnc(-c2ccc3occ(-c4ccc(S(C)=O)cc4)c3c2)[nH]1 (stereo not shown) | 0%
Fc1cc(Cl)ccc1Nc1ccnc2cc(I)ccc12 [GW551191] | 21%
CC(C)(C)c1ccc(C(=O)Nc2cn3cc(Cl)ccc3n2)cc1 | 0%
C[C@@H]1CCCCN1c1cc(-c2ccc3c(N)n[nH]c3c2)nc(N)n1 [GSK2258759] | 18%
Cc1cccc(-c2nc(Nc3ccc4[nH]ncc4c3)c3ccccc3n2)n1 [GW857175] | 0%
Cc1cccc(-c2cc(Nc3ccncc3)c3ccccc3n2)n1 [GSK223675] | 17%
COc1cc2nccc(Nc3ccc(NC(=O)c4ccc(C)cc4)c(O)c3)c2cc1OC.Cl [GW440132] | 0%
COc1cc(Nc2nccc(N3CCC(NC(=O)Nc4cc(C)ccc4C)C3)n2)cc(OC)c1OC (stereo not shown) [GSK1379762] | 63%
COC(=O)c1c(-c2ccccc2)c2cc(OC)ccc2c(=O)n1Cc1ccccc1 | 0%

Structure (SMILES) | %Inh
Cc1c(Cn2ccn3c(=O)cc(N4CCOCC4)nc23)cccc1C(F)(F)F [GSK2289044] | 40%
Cl.Oc1ccc(-c2nc(-c3ccccc3)[nH]c2-c2ccncc2)cc1 [SB-428218] | 31%
CC1=C(C(=O)Nc2cc3cn[nH]c3cc2F)C(c2ccc(C(F)(F)F)cc2)CC(=O)N1 (stereo not shown) [GSK429286] | 33%
CCCc1ccc(S(=O)(=O)NC2CCN(c3ccnc(Nc4ccc(F)cc4)n3)C2)cc1 (stereo not shown) [GSK1379715] | 0%
Cc1ccc(NC(=O)Nc2cccc(Cl)c2)cc1-c1ccc(C(=O)Nc2ccncc2)cc1 [GSK1398468] | 24%
O=S(=O)(c1ccc(-c2ccnc3[nH]ccc23)cc1)N1CCCC1 [GSK846226] | 33%
Cn1ccc2ncnc(Oc3ccc(NC(=O)Nc4ccccc4)cc3)c21 | 3%
CCn1c(-c2ccccn2)nc2cnccc21 [SB-736398] | 15%
CC(=O)Nc1nc2cnc(Nc3cc(NC(=O)c4cccc(CCC#N)c4)ccc3C)nc2s1 | 6%
Cc1cccc(-c2nc(C)cc(Nc3ccncc3)n2)n1 [GSK257997] | 30%
CS(=O)(=O)c1ccc(-c2c(-c3ncn[nH]3)sc(N3CCOCC3)c2C#N)cc1 | 12%
O=C(O)COc1ncnc2cc(-c3ccc4[nH]ncc4c3)sc12 | 0%
Cc1c(O)cccc1Nc1ccnc2ccc(C(F)(F)F)cc12.Cl [GW466413] | 28%
O=C(Nc1ccc2c(c1)OCO2)NC1CCN(c2ccnc(Nc3ccc(F)cc3)n2)C1 (stereo not shown) [GSK1379724] | 0%
Cl.c1ccc(-c2n[nH]cc2-c2ccnc(-c3ccc(CN4CCOCC4)cc3)c2)nc1 [GW776245] | 34%
Cc1ccc(NC(=O)Nc2cc(C(C)(C)C)nn2-c2ccccc2)cc1 [GSK1014915] | 38%

What follows are compounds tested on EIF2AK1. Details: concentration: 1 μM, replicates: in singlicate; n = 1.

Structure (SMILES) | %Inh
Cc1cccc(-c2nc(Nc3cccc(C(N)=O)c3)c3ccccc3n2)n1 [GW876019] | 0%
CC(C)(C)c1ccc(C(=O)Nc2cn3cc(-c4cccnc4)ccc3n2)cc1 | 3%
Clc1cc(Cl)cc(Nc2ccnc(Nc3cc(Cl)cc(Cl)c3)n2)c1 [GSK175726] | 0%
COc1ccc(CNC(=O)NC2CCN(c3ccnc(Nc4cc(OC)c(OC)c(OC)c4)n3)C2)cc1 (stereo not shown) [GSK1379748] | 0%
Fc1cccc(COc2nnc(-c3ccc4c(c3)CCO4)o2)c1 | 0%
CN1C(=O)C(Nc2ccc(Cl)c(C(=O)O)c2)=C(c2ccc(Cl)cc2)C1=O [SB-404290] | 0%
Cn1cncc1-c1ccc2ncnc(Nc3ccc(OCc4ccccc4)cc3)c2c1 [GW320571] | 96.7%
Nc1ncnc2[nH]c(-c3ccccc3)nc12 [AH5015] | 100%
Cc1nnc(-c2ccc3occ(-c4ccc(S(C)=O)cc4)c3c2)[nH]1 (stereo not shown) | 0%
Fc1cc(Cl)ccc1Nc1ccnc2cc(I)ccc12 [GW551191] | 0%
CC(C)(C)c1ccc(C(=O)Nc2cn3cc(Cl)ccc3n2)cc1 | 0%
C[C@@H]1CCCCN1c1cc(-c2ccc3c(N)n[nH]c3c2)nc(N)n1 [GSK2258759] | 0%
Cc1cccc(-c2nc(Nc3ccc4[nH]ncc4c3)c3ccccc3n2)n1 [GW857175] | 5%
Cc1cccc(-c2cc(Nc3ccncc3)c3ccccc3n2)n1 [GSK223675] | 0%
COc1cc2nccc(Nc3ccc(NC(=O)c4ccc(C)cc4)c(O)c3)c2cc1OC.Cl [GW440132] | 0%
COc1cc(Nc2nccc(N3CCC(NC(=O)Nc4cc(C)ccc4C)C3)n2)cc(OC)c1OC (stereo not shown) [GSK1379762] | 0%
CSc1nn2c(=O)cc(N3CCOCC3)nc2n1Cc1cccc(C(F)(F)F)c1C [GSK2363608] | 0%

Structure (SMILES) | %Inh
COC(=O)c1c(-c2ccccc2)c2cc(OC)ccc2c(=O)n1Cc1ccccc1 | 5%
Cc1c(Cn2ccn3c(=O)cc(N4CCOCC4)nc23)cccc1C(F)(F)F [GSK2289044] | 2%
Cl.Oc1ccc(-c2nc(-c3ccccc3)[nH]c2-c2ccncc2)cc1 [SB-428218] | 5%
CC1=C(C(=O)Nc2cc3cn[nH]c3cc2F)C(c2ccc(C(F)(F)F)cc2)CC(=O)N1 (stereo not shown) [GSK429286] | 0%
CCCc1ccc(S(=O)(=O)NC2CCN(c3ccnc(Nc4ccc(F)cc4)n3)C2)cc1 (stereo not shown) [GSK1379715] | 12%
Cc1ccc(NC(=O)Nc2cccc(Cl)c2)cc1-c1ccc(C(=O)Nc2ccncc2)cc1 [GSK1398468] | 0%
O=S(=O)(c1ccc(-c2ccnc3[nH]ccc23)cc1)N1CCCC1 [GSK846226] | 0%
Cn1ccc2ncnc(Oc3ccc(NC(=O)Nc4ccccc4)cc3)c21 | 22%
CCn1c(-c2ccccn2)nc2cnccc21 [SB-736398] | 0%
CC(=O)Nc1nc2cnc(Nc3cc(NC(=O)c4cccc(CCC#N)c4)ccc3C)nc2s1 | 21%
Cc1cccc(-c2nc(C)cc(Nc3ccncc3)n2)n1 [GSK257997] | 0%
CS(=O)(=O)c1ccc(-c2c(-c3ncn[nH]3)sc(N3CCOCC3)c2C#N)cc1 | 21%
O=C(O)COc1ncnc2cc(-c3ccc4[nH]ncc4c3)sc12 | 0%
Cc1c(O)cccc1Nc1ccnc2ccc(C(F)(F)F)cc12.Cl [GW466413] | 0%
O=C(Nc1ccc2c(c1)OCO2)NC1CCN(c2ccnc(Nc3ccc(F)cc3)n2)C1 (stereo not shown) [GSK1379724] | 0%
Cl.c1ccc(-c2n[nH]cc2-c2ccnc(-c3ccc(CN4CCOCC4)cc3)c2)nc1 [GW776245] | 0%
Cc1ccc(NC(=O)Nc2cc(C(C)(C)C)nn2-c2ccccc2)cc1 [GSK1014915] | 0%

Reference: publication PMC5540273 (PLoS ONE, 2017)
